Laboratory results as given in PubChem BioAssay (EPA / NIEHS).
Active and inactive are the calls of the source. Rule for the calls: active = hit-call score of the fitted dose curve at least 0.9, where 1 is the maximum; inactive = score below 0.9.

Experiments:
[1] = read-out: Monokine induced gamma interferon (MIG), CXCL9 (gene 4283); experiment: BSK_SAg_MIG: BioMAP Diversity Plus: SAg Assay for Monokine induced gamma interferon (MIG) Biomarker Activity (AID 2283092); conditions: primary human HUVEC with PBMC; actives raise or lower the signal
Summary of the method: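 HUVEC plus human PBMC co-culture, chemicals dosed and MIG (CXCL9) quantified by ELISA at 24 h. Bidirectional curve fitting against DMSO as negative control and baseline, so both gain and loss of signal count as activity.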

[2] = BSK_SAg_PBMCCytotoxicity: PBMC Cytotoxicity Assessment in the BioMAP Diversity Plus: SAg Assay (AID 2283093); conditions: primary human HUVEC with PBMC;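 note: fitted both ways against DMSO so a hit may be loss or gain of signal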;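 for AC50: PBMC superantigen activated with SEB plus TSST-1 one hour after compound addition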
Summary of the method: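 PBMC viability by Alamar Blue reduction, fluorescence read at 546/580 nm after 6 h dye exposure. Cells were dosed 1 h before SEB plus TSST-1 activation (20 ng/mL final each), then held 90 h; endothelial/PBMC human co-culture.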

[3] = read-out: Interleukin-8 (IL8), CXCL8 (gene 3576); experiment: BSK_SAg_IL8: BioMAP Diversity Plus: SAg Assay for Interleukin-8 (IL8) Biomarker Activity (AID 2283094); conditions: primary human HUVEC with PBMC; actives raise or lower the signal
Summary of the method: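 Chemicals were dosed onto a human endothelial–PBMC co-culture, and IL-8 was quantified by ELISA after 24 h. Both increases and decreases were fitted relative to DMSO.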

[4] = BSK_SAg_Proliferation: Cell Proliferation Assessment in the BioMAP Diversity Plus: SAg Assay (AID 2283095); conditions: primary human HUVEC with PBMC;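 note: relative cell number as total protein by SRB absorbance in sub-confluent culture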
Summary of the method: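 Absorbance of sulforhodamine B at 560 nm reports total protein in a human vascular endothelial/PBMC co-culture after 96 h chemical exposure. Gain or loss of signal is fitted in both directions against DMSO.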

[5] = BSK_SAg_SRB: Viability Assessment in the BioMAP Diversity Plus: SAg Assay (AID 2283096); conditions: primary human HUVEC with PBMC;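 note: cells read one day after compound addition; hits may be either gain or loss of signal compared with DMSO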
Summary of the method: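 Compounds were added to a human vascular co-culture of umbilical vein endothelium and PBMC. After 24 h, parallel cultures were fixed with 10% TCA, stained with 0.1% sulforhodamine B and read at 560 nm. Gain or loss of signal was fitted relative to DMSO.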

Measured: AC50

CN[C@H]1CC[C@@H](c2ccc(Cl)c(Cl)c2)c2ccc(S(N)(=O)=O)cc21
active: [1] 31.2 µM | [2] 20.5 µM | [3] 13.8 µM | [4] 12.4 µM | [5] 28.8 µM

CC(=O)OCCOCCOCCOC(C)=O
inactive: all assays above

Cc1ccccc1Cl
inactive: all assays above

Cc1ccc(N(C)C)cc1
inactive: all assays above

O=C(O)CCCCC(=O)O
inactive: all assays above

COCCOC[C@H](CC1(C(=O)NC2CCC(C(=O)O)CC2)CCCC1)C(=O)Oc1ccc2c(c1)CCC2 (some centres undefined)
inactive: all assays above

C=CCc1ccc(O)c(OC)c1
inactive: all assays above

CC(=O)OC/C=C(\C)CCC=C(C)C
inactive: all assays above

CCCCCCCCCCCCCO
active: [2] 33.2 µM | [3] 38 µM | [5] 37.5 µM
inactive: [1] | [4]

NC(=O)Cn1c(=O)cc(CCN2CCN(c3nccc4sccc34)CC2)c2ccc(F)cc21
inactive: all assays above

Cc1cccc(Nc2cc(Cl)nc(SCC(=O)O)n2)c1C
inactive: all assays above

CCCCCCCC=O
inactive: all assays above

NCC1(Cc2noc(=O)[nH]2)CCCCC1
inactive: all assays above

CCCCCCCCCCC
inactive: all assays above

Cc1cc(NC(=O)C(=O)O)cc(C)c1Oc1ccc(O)c2c1CCC2
inactive: all assays above

Clc1cc(Cl)c(Cl)cc1Cl
inactive: all assays above

OC[C@@H](O)[C@@H](O)[C@H](O)[C@H](O)CO
not listed: [5]
inactive: all other assays above

CC(=O)Oc1ccccc1C(=O)O
inactive: all assays above

Nc1ccc(S(=O)(=O)c2ccc(N)cc2)cc1
inactive: all assays above

Cc1cccc(C)c1O
inactive: all assays above

CC(CO)OC(C)CO (centres undefined) (tested in a mixture with another compound)
inactive: all assays above

CCCCN(CCCC)CCCC
inactive: all assays above

O=c1[nH]cc(F)c(=O)[nH]1
active: [4] 2.48 µM
inactive: all other assays above

Cc1cc(=O)[nH]c(=S)[nH]1
inactive: all assays above

c1cc(-c2ccncc2)ccn1
inactive: all assays above

C[Si]1(C)O[Si](C)(C)O[Si](C)(C)O[Si](C)(C)O1
inactive: all assays above

CCCCCCCCCCO
inactive: all assays above
